Measurements published in PubChem BioAssay (Tox21).
Inconclusive results are not listed. A number with no mark means an inactive call. Active and inactive are the calls of the source. Calls follow the shape of the full dose curve.

experiment: qHTS assay to identify small molecule antagonists of the estrogen receptor alpha (ER-alpha) signaling pathway - cell viability counter screen (AID 743074); settings: ERalpha-bla HEK293 viability, CellTiter-Glo luminescence, 18 h; series mostly up to 69.4 µM; activity, negative = cytotoxicity: at the top concentration;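 also: HEK293 cells carrying ER-alpha-UAS-bla reporter stimulated with 17beta-estradiol; nearly all actives have a fitted effect of over 45% in size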
% is scaled to controls: 0 for no effect and ±100 for the full control effect.

Compound	Potency	activity, negative = cytotoxicity
C=CC(=O)O	inactive	–
CN1C(CSCC(F)(F)F)Nc2cc(Cl)c(S(N)(=O)=O)cc2S1(=O)=O (configuration not stated)	–	13.4%
CC(C)(C)S	–	8.58% [at 79.1 µM]
CNc1c2c(nn1C)CCCC2	–	-1.15%
O=C(O)c1cccc(Oc2ccccc2)c1	–	16%
COc1cc(NS(=O)(=O)c2ccc(N)cc2)nc(C)n1	–	28.3%
O=C(NC(Cc1cc(=O)[nH]c2ccccc12)C(=O)O)c1ccc(Cl)cc1 (configuration not stated)	–	-5.96%
CCCCCCCCCCCC(=O)OCC(O)CO (configuration not stated)	inactive	–
Cc1cn([C@H]2C[C@H](F)[C@@H](CO)O2)c(=O)[nH]c1=O	–	9.32%
CC(C)(O)CCc1ccccc1	–	8.13%
CC(C)CC(O)CC(C)C	–	-17.7%
Cc1ccc(N(CCO)CCO)cc1	–	27%
CCCCCCCCCCCCCCCC(=O)OCC	–	-18.6%
CC(C)(C)C1(CCc2ccc(Cl)cc2)CO1 (configuration not stated)	–	-1.71%
Cc1ccc(S(=O)(=O)NC(=O)NC2CCCCC2)cc1	–	-3.42%
O=C(O)CNC(=O)c1ccccc1I	–	17.5%
ClC1=C(Cl)C1(Cl)Cl	–	5.44% [at 79.1 µM]
OCC(CO)n1cnc(-c2ccc(F)cc2)c1-c1ccnc(Oc2ccccc2)n1	–	-2.58%
CNC1CCCN(c2c(F)cc3c(=O)c(C(=O)O)cn(C4CC4)c3c2OC)C1 (configuration not stated)	–	-18.8%

Compound	Potency	activity, negative = cytotoxicity
CC[C@H]1OC(=O)[C@H](C)[C@@H](O[C@H]2C[C@@](C)(OC)[C@@H](O)[C@H](C)O2)[C@H](C)[C@@H](O[C@@H]2O[C@H](C)C[C@H](N(C)C)[C@H]2O)[C@](C)(O)C[C@@H](C)CN(C)[C@H](C)[C@@H](O)[C@]1(C)O	inactive	–
CC(C)C(=O)OCCOc1ccccc1	–	10.2%
CC1=C2[C@@H]([C@H](C)CC[C@H]2/C=C(\C)C(=O)O)[C@H](O)C1	–	-20.4%
CC(=O)OCCC1CCCCC1	–	6.51%
CC(C)C1CCC(C(=O)N[C@H](Cc2ccccc2)C(=O)O)CC1 (some centres not stated)	–	-7.69%
CCCCCCC(O)CCOC(C)=O (configuration not stated)	–	-20.9% [at 214 µM]
CC(C)N(C)C	–	-15.9%
CC(C)COC(=O)COc1cc(Cl)c(Cl)cc1Cl	–	7.67%
O=CNNC=O	–	8.32% [at 79.1 µM]
C=CC(=O)NC(C)C	–	22.6%
CC1CCCC(=O)C1=O (configuration not stated)	–	12.6%
O=c1[nH]c2cc(C(F)(F)F)c(N3CCOCC3)cc2n(CP(=O)(O)O)c1=O	–	-5.27%
O=P(O)(O)Oc1ccccc1	–	-14.5%
CCC(CO)(CO)CO	–	19.1% [at 79.1 µM]
O=C(Nc1ccc(C(=O)O)c(O)c1)c1ccccc1	–	-7.02%
O=C(CCS)OCC(COC(=O)CCS)(COC(=O)CCS)COC(=O)CCS	–	7.26%
CC[C@H]1OC(=O)[C@H](C)[C@@H](O[C@H]2C[C@@](C)(OC)[C@@H](O)[C@H](C)O2)[C@H](C)[C@@H](O[C@@H]2O[C@H](C)C[C@H](N(C)C)[C@H]2O)[C@](C)(O)C[C@@H](C)/C(=N\OCOCCOC)[C@H](C)[C@@H](O)[C@]1(C)O	inactive	–
Cc1cccc2sc(N)nc12	–	1.44% [at 79.1 µM]
